Data: PubChem BioAssay AID485297 (National Center for Advancing Translational Sciences (NCATS), 2010)
The campaign covered roughly 320,000 compounds. About 9,100 (2.8%) were called active. Roughly 3% stayed inconclusive and do not appear here. The list comes from a sample in which actives are over-represented; it also holds similar structures and randomly drawn compounds. A number with no mark means an inactive call. Calls come from the whole dose curve; as a rule, active = well fitted activation curve with a large enough effect; inconclusive = small, poorly fitted or top-dose-only effect; inactive = no such curve, though single readings can be large or run the other way.

Test: qHTS Assay for Rab9 Promoter Activators; note: nearly all actives have a fitted effect of over 60% in size; for activation, negative = inhibition: % of control where 0% means no effect
Settings: Huh7 Rab9 promoter-luciferase reporter, luminescence, 24 h; series mostly up to 9.22 µM; activation, negative = inhibition: at the top concentration
How it was run: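 Huh7 cells stably carrying a Rab9 promoter-luciferase reporter, 1500 cells per well in OP-MEM I with 10% FBS, treated with compound 24 hours at 37C. Luciferase activity read by luminescence after 10 minutes with Amplite reagent.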
Potency is the fitted concentration of half-maximal effect.

| Structure (SMILES) | activation, negative = inhibition [%] | Potency |
| --- | --- | --- |
| COc1cc(OC)cc(-c2c(-c3cccs3)c3cc(-c4ccc(OC)cc4F)ccc3n2C)c1 | -4.07 | – |
| COc1ccc(CNC(=O)c2ccc3oc(C(C)C)nc3c2)cc1 | – | 2820 nM (active) |
| COCCNc1nnc(SCC(=O)NNC(=O)c2ccco2)s1 | 1.51 | – |
| COc1ccc2sc(-c3ccc(N(C)C)cc3)c(C#CCO)c2c1 | -2.43 | – |
| S=C(NNC(=S)NC1CC2CCC1C2)NC1CC2C=CC1C2 (stereo unspecified) | -0.185 | – |
| Cc1ccc(S(=O)(=O)N2CCN(C(=O)N3CCOCC3)CC2)c(C)c1 | 0.487 | – |
| O=C(CNS(=O)(=O)c1ccc2ccccc2c1)Nc1ccc(F)c(F)c1F | -2.94 | – |
| O=C(O)C1CCN(C(=O)OCc2ccccc2)CC1 | – | 4470 nM (active) |
| Cc1ccc(CN2CC(C(=O)NNC(=O)Cn3ccc(C(F)(F)F)n3)CC2=O)cc1 (stereo unspecified) | 1.15 | – |
| O=C(COC(=O)c1ccccc1Br)Nc1nnc(-c2ccccc2)o1 | 1.02 | – |
| COc1ccc(C(=O)NCCSc2ccccc2C)cc1 | – | 794 nM (active) |
| NC(=O)Cc1ccc2c(c1)[nH]c1ccccc12 | -2.9 | – |
| O=C(NCCc1cccc(F)c1)C1CCCN(c2nc3ccccc3s2)C1 (stereo unspecified) | 11.3 | – |
| c1ccc2cc(CCCc3cc4ccccc4cn3)ncc2c1 | -1.89 | – |
| C[C@H](NC(=O)c1ccccc1)C(=O)OCC(=O)c1c[nH]c2ccccc12 | 6.31 | – |
| CC(C)Cn1c(N)c(C(=O)COC(=O)C2CCCN2C(=O)c2cccs2)c(=O)n(C)c1=O (stereo unspecified) | -0.406 | – |
| Cc1cc(N/C=C\C(=O)c2ccc(Cl)c(Cl)c2)no1 | – | 2820 nM (active) |
| COc1ccc(-c2noc(CNC(=O)C(C)Oc3ccccc3)n2)cc1 (stereo unspecified) | -1.61 | – |
| CC1CCN(S(=O)(=O)c2ccc3c(c2)n(C)c(=O)n3C)CC1 | 0.169 | – |

| Structure (SMILES) | activation, negative = inhibition [%] | Potency |
| --- | --- | --- |
| O=C(c1ccncc1)N1CCN(c2ccc3ccccc3n2)CC1 | -12.5 | – |
| COc1ccc(C2Nc3ccccc3C(=O)N2Cc2ccccc2)cc1Cn1nnc2ccccc21 (stereo unspecified) | 1.82 | – |
| CC(C)C(NC(=O)c1c(F)cccc1F)C(=O)NCc1ccncc1 (stereo unspecified) | -1.51 | – |
| CN(CC(=O)NCc1ccc2c(c1)OCO2)CC(=O)Nc1ccc(F)c(F)c1F | -0.0955 | – |
| Cc1ccc(C(=O)COc2cccc(NC(=O)c3ccco3)c2)cc1 | -4.08 | – |
| O=C(COC(=O)c1ccc(O)cc1O)NNC(=O)c1cccs1 | -3.69 | – |
| N/C(=N\OC(=O)/C=C/c1ccccc1)c1ccc(Br)cc1 | 3.85 | – |
| CN(Cc1ccccc1)C(=O)CCc1ccccc1 | -9.9 | – |
| CCOc1ccc(C(=O)Nc2ccc(S(=O)(=O)Nc3cc(C)on3)cc2)cc1 | 0.575 | – |
| Cc1cc(C(=O)OCC(=O)Nc2ccccc2Cl)c(C)o1 | -6.44 | – |
| O=C(Oc1cccc(NC2=NS(=O)(=O)c3ccccc32)c1)c1ccncc1 | 1.05 | – |
| O=c1c(-c2ccccc2)coc2c(CN3CCOCC3)c(O)ccc12 | 0.818 | – |
| Cc1cc(C(=O)OCC(=O)Nc2nnc(C(C)C)s2)c2ccccc2n1 | 1.65 | – |
| COc1ccc(Nc2nc(-c3ccccc3)cs2)cc1 | – | 2510 nM (active) |
| CCCCCN(C(=O)CCC(=O)OCC(=O)NCc1ccc(OC)cc1)c1c(N)n(CCCC)c(=O)[nH]c1=O | -0.822 | – |
| O=C(NCCCc1ccccc1)c1cc(COc2c(F)cccc2F)on1 | 24.9 | – |
| CCOC(=O)N1CCN(C(=O)COc2ccc3oc4c(c3c2)CCCC4)CC1 | 8.64 | – |
| COc1ccccc1Nc1nnc(SC(C)C(=O)NC2CC2)s1 (stereo unspecified) | -3.09 | – |
| O=C(CN1CCc2ccccc2C1)Nc1cccc(S(=O)(=O)N2CCOCC2)c1 | -0.571 | – |

| Structure (SMILES) | activation, negative = inhibition [%] | Potency |
| --- | --- | --- |
| COc1ccccc1CNC(=O)COC(=O)c1sc(C)nc1C | -3.97 | – |
| COc1ccc(S(=O)(=O)N2CCOCC2)cc1NC(=O)CSc1cc(C)ccc1C | -1.36 | – |
| O=C(Nc1ccccc1N1CCOCC1)c1csc2c1CCCC2 | 3.79 | – |
| CC(=O)Nc1ccccc1C(=O)C(=O)Nc1ccc(F)cc1 | – | 2510 nM (active) |
| CCCN(CC(=O)NC(=O)NC1CCCCC1)CC(=O)Nc1cc(Cl)ccc1Cl | 1.65 | – |
| CC(C)c1cc(C(N)=O)c(NC(=O)c2cccc(COc3ccc(Br)cc3)c2)s1 | – | 1260 nM (active) |
| CN(C)c1nnnn1-c1ccc(Cl)cc1 | 2.01 | – |
| O=C(CN1CCCSc2ccccc21)N1CCN(S(=O)(=O)c2cccc(F)c2)CC1 | -7.54 | – |
| CCC(C(=O)N1CCN(S(=O)(=O)c2sc(C(=O)O)c(C)c2C(=O)O)CC1)c1ccccc1 (stereo unspecified) | -2.11 | – |
| CC(=O)Nc1cccc(C(=O)OCC(=O)c2ccc3c(c2)OCO3)c1 | – | 89.1 nM (active) |
| COc1ccc(CC2c3cc(OC)c(OC)cc3CC[N+]2(C)CCC(=O)OCCCCCOC(=O)CC[N+]2(C)CCc3cc(OC)c(OC)cc3C2Cc2ccc(OC)c(OC)c2)cc1OC (stereo unspecified) | -6.08 | – |
| COc1ccc2nc(N3CCN(C(=O)c4ccc([N+](=O)[O-])o4)CC3)sc2c1 | 26.3 | – |
| CC(C)(C)c1ccc(/C=C/C(=O)Nc2ncccn2)cc1 | – | 3980 nM (active) |
| COC(=O)c1ccc(NC(=O)c2ccco2)cc1 | – | 2820 nM (active) |
| CN(c1ccccc1)S(=O)(=O)c1cccc(NC(=O)Cc2ccc(Cl)cc2)c1 | -4.08 | – |
| COc1ccc(C2=NN(C(=O)CSc3nnnn3C)C(c3ccco3)C2)cc1 (stereo unspecified) | -2.86 | – |
| COc1cccc(C(=O)N/N=C(\C)c2cccc(NC(=O)c3ccc(F)cc3)c2)c1OC | 0.209 | – |
| COc1ccc(/C=N/Nc2ccccc2C(=O)O)cc1 | – | 89.1 nM (active) |
